D1 antag – blocks dopamine activation of the human D1 receptor. P21728. HEK293 TREx D1 cells, calcium flux, dopamine EC80; active compounds read low. activity change, negative = inhibition, % at 10 µM. 360,000 compounds, 3.2% hits; in the data active means activity change below about -30%
Target sequence (P21728 whole entry, looked up): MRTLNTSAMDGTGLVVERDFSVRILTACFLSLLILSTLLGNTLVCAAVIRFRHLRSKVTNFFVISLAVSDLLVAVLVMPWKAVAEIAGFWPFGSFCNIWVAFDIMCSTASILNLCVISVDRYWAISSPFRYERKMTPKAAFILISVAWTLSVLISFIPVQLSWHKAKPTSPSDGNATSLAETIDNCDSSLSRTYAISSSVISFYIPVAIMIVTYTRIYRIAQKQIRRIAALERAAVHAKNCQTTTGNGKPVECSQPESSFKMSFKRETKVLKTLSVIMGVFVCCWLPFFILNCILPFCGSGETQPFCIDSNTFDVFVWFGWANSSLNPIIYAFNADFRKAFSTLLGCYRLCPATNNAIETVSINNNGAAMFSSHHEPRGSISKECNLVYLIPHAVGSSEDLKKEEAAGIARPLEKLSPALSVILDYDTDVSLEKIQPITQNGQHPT
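Antagonism measured as reduced calcium response to an EC80 dopamine addition following 180 s compound pre-read; cells were inducible HEK293 Trex D1 plated overnight at 30 C, read kinetically at 1 cycle/sec.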
D1 ag – activates the human D1 dopamine receptor. 360,000 compounds, 1% hits. HEK293 T-REx D1 cells, calcium flux, agonist mode. activation, % at 2 µM. P21728; in the data active means activation above about 30%
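Agonism was scored from calcium flux recorded over 180 s (1 read/s) after pintool compound addition, following a 10-cycle baseline. Cells were inducible force-coupled HEK293 TREx D1, plated overnight at 30 C and loaded with no-wash calcium dye.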
DRD3 antagonist – D3 dopamine receptor (human) antagonism; P35462; D3R cells, DiscoveRx beta-arrestin luminescence, antagonist mode; active compounds read low; max response, negative = inhibition, %; 360,000 compounds, 2.5% hits; AID 652054; in the data active means max response below about -50%; inconclusive means no clear call, values can overlap the other calls
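Cells plated overnight at 1500 cells/well, then exposed to library compounds with dopamine controls for 90 minutes at 37 degrees C. DiscoveRx reagent added for 30–60 minutes at room temperature; luminescence read, quantitative HTS format.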
DRD3 agonist – activates the human D3 dopamine receptor. D3R DiscoveRx beta-arrestin cells, luminescence, 90 min. max activation, %. 410,000 compounds, 0.58% hits. AID 652048; in the data active means max activation above about 30%
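Agonist mode: compounds and dopamine controls were applied to plated cells for 90 min at 37 degrees C after an overnight attachment at 1500 cells/well. Luminescent read-out followed 30 - 60 minutes at room temperature with DiscoveRx detection reagent.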
BCR signal inh – chronic active BCR signaling inhibition | 340,000 compounds, 0.05% hits | ABC-DLBCL IkBa-CBG/CBR reporter, luminescence ratio, 4 h | Potency, µM (titrated, usually from 46.1 µM), hits mostly inhibitors; active means well fitted inhibition curve with a large enough effect in the signal ratio, with a control signal flat, not every such curve was filed as active; inconclusive means small, poorly fitted or top-dose-only effect, or effect the other way, or a change in a side signal; the % refers to the signal ratio
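TMD8 human ABC-DLBCL cells with doxycycline-inducible IκBα–green luciferase fusion and unfused red luciferase, in 0.5% FBS medium; compounds up to 46 uM, 4 h at 37C. Green/red luminescence ratio, filter-overlap corrected, fitted to concentration-response curves.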
D1 PAM – human D1 dopamine receptor positive modulation | P21728 | HEK293 TREx D1 cells, calcium flux, dopamine EC20 potentiation | potentiation, % at 10 µM | 360,000 compounds, 0.036% hits; in the data active means potentiation above about 30%
A number is an active result; i = inactive; ? = inconclusive; nt = no result shown. This is a sample that favours compounds with a hit; in the whole collection about 6% have one here.

SMILES	D1 antag	D1 ag	DRD3 antagonist	DRD3 agonist	BCR signal inh	D1 PAM
Cc1[nH]n(-c2ccccc2)c(=O)c1-c1ccccc1	i	i	?	i	i	i
Cc1cccc2cc3c(N)c(C(=O)N4CCc5ccccc54)sc3nc12	i	126.4	i	i	?	i
Fc1ccc(-c2ccc(Nc3cccc(F)c3)nn2)cc1	-34.4	i	i	i	?	i
OC(CNCc1ccccc1)Cn1ccc2ccccc21 (configuration not stated)	i	i	i	i	i	i
COc1ccc(Br)cc1/C=N/Nc1cccc(C(=O)O)c1	i	i	i	i	?	i
O=C(NCc1ccco1)c1ccc(CS(=O)c2ccccc2Cl)o1 (configuration not stated)	nt	nt	i	i	nt	nt
O=C1NC(=S)SC1=Cc1cccs1	nt	nt	?	i	nt	nt
COc1ccc(C)cc1NC(=O)c1ccc(CN2CCN(c3ccccc3)CC2)cc1	i	i	?	i	i	i
CCOC(=O)c1ccc(NC(=O)CSc2ccc(-c3sc(C)nc3C)nn2)cc1	-42	i	nt	i	nt	i
CCOc1ccc(CN2C(=O)c3ccccc3Sc3ccc(C(=O)NC4CCC(C)CC4)cc32)cc1 (configuration not stated)	i	i	nt	i	nt	i
Cc1ccn2c(=O)c(NC(=O)c3ccc4c(c3)OCO4)c(C)nc2c1	nt	nt	i	i	nt	nt
CCOC(=O)C1(CC2CC2)CCN(Cc2ccc(C(=O)OC)cc2)CC1	i	i	-120.3	i	i	i
Clc1ccc(-c2ccc(CNCc3ccccn3)o2)cc1	i	i	-69	i	i	i
COc1ccc(OC)c(/C=N/NC(=O)c2[nH]nc3c2CCc2ccccc2-3)c1	i	i	i	i	?	i
CCOC(=O)c1cnc2c(ccc3ccccc32)c1Nc1cccc(Cl)c1	i	i	nt	i	nt	i
O=C(NNc1ccc([N+](=O)[O-])cc1)c1ccccc1Cl	-52	i	?	i	i	i
O=C1c2cccnc2-c2ncccc21	i	i	i	i	i	i
CNC(=O)C1CCC(Cn2c(=O)c3sccc3n(CC(=O)NCc3ccc(C)cc3)c2=O)CC1 (configuration not stated)	i	i	nt	i	nt	i
CCC(NC(C)C)C(O)c1ccc(O)c2[nH]c(=O)ccc12 (configuration not stated)	i	i	i	35.0	i	i
CCOc1ccc(-c2nnc(SCC(=O)Nc3cccc(OC)c3)nc2-c2ccc(OCC)cc2)cc1	i	i	nt	i	i	i
CN(Cc1ccccc1)c1ccc(C(CC(N)=O)NC(=O)c2ccc(Br)cc2)cc1[N+](=O)[O-] (configuration not stated)	i	i	-52	i	?	i
CCOc1ccccc1NC(=S)N(CCOC)C1CCN(C(C)=O)CC1	i	i	i	i	i	i
Cc1cc(C(=O)NN=C2CCCCC2)c2ccccc2n1	-89	i	i	i	?	i
O=C(NCc1cccnc1)c1ccc2sc([C@@H]3O[C@H](CO)[C@H](O)[C@H](O)[C@H]3O)nc2c1	nt	nt	-55	i	nt	nt
CCC(C)c1ccc(OCC(=O)Nc2cccc(-c3nc4ncccc4o3)c2)cc1 (configuration not stated)	i	i	nt	i	nt	i
SMILES	D1 antag	D1 ag	DRD3 antagonist	DRD3 agonist	BCR signal inh	D1 PAM
COc1cc(NC(=O)C2(C)CCCN2C(=O)C(C)C)cc(OC)c1OC (configuration not stated)	nt	nt	i	i	nt	nt
CC(=O)c1cccc(NC(=O)C2Cc3c(-c4ccc(Cl)cc4)ccnc3O2)c1 (configuration not stated)	nt	nt	i	i	nt	nt
COC(=O)c1cc([N+](=O)[O-])c(C)c(C)n1	nt	nt	i	i	nt	nt
O=[N+]([O-])c1ccc(-c2csc(Nc3ccccc3)[n+]2Cc2ccccc2)cc1	-41	i	i	i	?	i
CN(CCOC(=O)c1cccc(F)c1)Cc1ccccc1	i	i	-88	i	i	i
COc1ccc(C(=O)NCCSCc2ccc(Cl)cc2)cc1OC	i	i	i	i	i	i
COC(=O)c1ccc(/C=C/C(=O)c2ccc(OC)cc2)cc1	-38	i	i	i	i	i
CN1CCc2nc(SCC(=O)Nc3ccc(Cl)cc3)c(C#N)cc2C1	nt	nt	-60	i	nt	nt
O=C(Nc1ccc(Br)cc1F)c1ccc2nsnc2c1	-33	i	i	i	i	i
CCOc1ccc(C(=O)/C=C/c2cc(OC)c(OC)c(OC)c2)cc1	-49	i	i	i	?	i
CCCCC(=O)NNC(=S)NC(=O)CCC	i	i	-58	i	i	i
O=C(Nc1nnc(-c2ccccc2Cl)o1)c1ccc(S(=O)(=O)N2CCCCCC2)cc1	i	i	i	i	?	i
CCN(CC)c1ccc(/C=c2\sc3nnc(-c4ccccc4Cl)n3c2=O)cc1	i	59	i	i	i	i
CN1CCCC(CC2c3ccccc3Sc3ccccc32)C1 (configuration not stated)	-41	53	-68	i	?	i
CCC(C)c1ccccc1OCCCN(C)Cc1ccccc1 (configuration not stated)	i	i	-60	i	i	i
Cc1nn(C)c2c1c(-c1ccccc1)cc(=O)n2CC(=O)NC(C)C	i	i	nt	i	nt	i
O=C(COC(=O)c1cccc(S(=O)(=O)N2CCN(c3ccccc3)CC2)c1)NCC1CCCO1 (configuration not stated)	-33.8	i	i	i	i	i
CCOc1ccc(C2C(=O)N(C3CCCCC3)CC(=O)N2CCc2ccccc2)cc1OC (configuration not stated)	i	i	nt	i	i	i
CC(NC(=O)Nc1ccc(F)cc1F)c1ccncc1 (configuration not stated)	i	i	i	i	i	i
Cc1ccc(OCCCNC2CCCC2)cc1	i	i	i	i	i	i
c1ccc(CN2CCN(CCN3CCn4c3nc3ccccc34)CC2)cc1	i	i	-72	i	i	i
COC(=O)[C@@]12CCCCN1[C@H](c1ccc(-c3ccc(Cl)c(Cl)c3)c(OC)c1)[C@@H]1C(=O)N(C)C(=O)[C@@H]12	nt	nt	i	41	nt	nt
CCOc1ccc(-n2nc3ccc(N)cc3n2)cc1	i	i	i	i	i	i
CNC(=O)c1cc(Oc2ccc(NC(=O)Nc3ccc(Cl)c(C(F)(F)F)c3)cc2)ccn1	i	i	-58.0	i	?	i
COc1ccc(OC)c(NC(=O)c2cccc(N3C(=O)C4C5CCC(C5)C4C3=O)c2)c1 (configuration not stated)	i	i	i	i	i	i
COC(=O)c1cccc(S(=O)(=O)N2CCN(c3nc4ccccc4s3)CC2)c1	i	i	-68.1	i	i	i
COc1cc(NC(=O)c2ccccc2)c(OC)cc1Cl	i	i	i	i	i	i
O=S(=O)(c1cccc(Cl)c1)n1c(/C=C/c2ccccc2Cl)nc2ccccc21	-33	i	nt	i	?	i
COC(=O)C[C@@H]1C[C@@H]2c3cc(NC(=O)NC4CCCCC4)ccc3O[C@@H]2[C@H](CO)O1	nt	nt	i	i	nt	nt
